What was measured:
Experiment in all cases: log2 ratio of Biotin-Ahx-Ub-VS probe labelling (fragment/DMSO); higher = less target engagement (more negative = stronger competition), active = hit call of the paper (q ≤ 0.05, log2 ratio ≤ -1)
Conditions in all cases: compound concentration: 200 uM; treatment time: 3 h
[1] = biological target: T1, ALG13 (UniProt Q9NP73)
T1 sequence (whole entry): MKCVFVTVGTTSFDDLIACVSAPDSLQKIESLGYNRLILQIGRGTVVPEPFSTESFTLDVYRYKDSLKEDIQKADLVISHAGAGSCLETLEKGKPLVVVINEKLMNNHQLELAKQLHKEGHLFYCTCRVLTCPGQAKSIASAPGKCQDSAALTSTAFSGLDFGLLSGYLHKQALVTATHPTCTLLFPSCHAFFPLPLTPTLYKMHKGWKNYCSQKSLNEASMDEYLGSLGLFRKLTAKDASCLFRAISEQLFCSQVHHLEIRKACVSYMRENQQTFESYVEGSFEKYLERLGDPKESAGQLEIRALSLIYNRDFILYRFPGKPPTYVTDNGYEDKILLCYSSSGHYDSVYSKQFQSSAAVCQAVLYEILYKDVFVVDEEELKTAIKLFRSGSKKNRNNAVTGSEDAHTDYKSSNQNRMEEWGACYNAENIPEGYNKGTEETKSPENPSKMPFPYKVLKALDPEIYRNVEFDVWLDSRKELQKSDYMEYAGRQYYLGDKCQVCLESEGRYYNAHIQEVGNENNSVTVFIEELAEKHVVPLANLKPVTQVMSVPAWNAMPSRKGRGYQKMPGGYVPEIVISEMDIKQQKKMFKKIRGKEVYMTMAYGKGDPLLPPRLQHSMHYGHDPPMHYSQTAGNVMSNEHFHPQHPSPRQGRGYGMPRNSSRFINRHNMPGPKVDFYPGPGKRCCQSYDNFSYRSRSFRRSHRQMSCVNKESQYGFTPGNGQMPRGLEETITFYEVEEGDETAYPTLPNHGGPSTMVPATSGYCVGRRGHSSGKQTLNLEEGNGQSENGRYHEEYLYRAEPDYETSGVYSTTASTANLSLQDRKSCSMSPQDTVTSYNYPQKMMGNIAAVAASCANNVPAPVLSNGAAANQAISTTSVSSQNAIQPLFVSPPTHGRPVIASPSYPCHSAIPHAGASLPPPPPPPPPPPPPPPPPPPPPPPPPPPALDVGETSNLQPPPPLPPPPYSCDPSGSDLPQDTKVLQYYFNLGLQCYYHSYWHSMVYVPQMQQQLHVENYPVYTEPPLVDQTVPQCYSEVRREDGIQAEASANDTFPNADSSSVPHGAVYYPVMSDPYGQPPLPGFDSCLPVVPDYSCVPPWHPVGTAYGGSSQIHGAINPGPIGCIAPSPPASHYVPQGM
Summary of the method: (§1)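 The table lists average log2 ratios of fragment over vehicle, from an unpaired t-test on global-median-normalised Spectronaut label-free quantities. Proteins with ≥2 unique peptides were used. Samples were HEK293T lysate (495 µg) treated in triplicate with fragment at 200 µM or vehicle for 3 h, then with Biotin-Ahx-Ub-VS (0.5 µM final) for 1 h, with labelled DUBs NeutrAvidin-enriched and run by diaPASEF LC-MS/MS.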

[2] = biological target: ATXN3 (UniProt P54252)
Summary of the method: as §1

[3] = biological target: T2, BAP1 (UniProt Q92560)
T2 sequence (whole entry): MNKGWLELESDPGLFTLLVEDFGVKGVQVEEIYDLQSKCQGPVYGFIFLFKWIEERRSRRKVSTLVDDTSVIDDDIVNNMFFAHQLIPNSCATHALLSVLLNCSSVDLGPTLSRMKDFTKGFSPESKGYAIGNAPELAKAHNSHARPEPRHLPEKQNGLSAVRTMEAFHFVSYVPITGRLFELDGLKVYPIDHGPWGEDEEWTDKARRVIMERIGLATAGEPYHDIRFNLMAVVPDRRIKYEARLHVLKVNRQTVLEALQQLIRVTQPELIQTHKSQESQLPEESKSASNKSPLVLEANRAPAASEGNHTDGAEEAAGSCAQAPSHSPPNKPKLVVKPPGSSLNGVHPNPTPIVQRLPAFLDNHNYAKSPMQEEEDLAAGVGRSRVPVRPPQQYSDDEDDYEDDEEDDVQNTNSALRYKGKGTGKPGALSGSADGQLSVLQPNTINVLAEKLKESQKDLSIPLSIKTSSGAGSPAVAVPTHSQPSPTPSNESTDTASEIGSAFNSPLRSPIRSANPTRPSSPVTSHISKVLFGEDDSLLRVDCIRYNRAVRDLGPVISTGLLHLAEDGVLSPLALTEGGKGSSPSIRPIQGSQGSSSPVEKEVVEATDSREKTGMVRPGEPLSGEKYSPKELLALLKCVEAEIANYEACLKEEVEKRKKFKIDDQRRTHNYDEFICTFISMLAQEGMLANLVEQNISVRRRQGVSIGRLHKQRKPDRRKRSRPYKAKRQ
Summary of the method: as §1

[4] = biological target: EIF3F (UniProt O00303)
Summary of the method: as §1

[5] = biological target: EIF3H (UniProt O15372)
Summary of the method: as §1

[6] = biological target: T3, FAM105A (UniProt Q9NUU6)
T3 sequence (whole entry): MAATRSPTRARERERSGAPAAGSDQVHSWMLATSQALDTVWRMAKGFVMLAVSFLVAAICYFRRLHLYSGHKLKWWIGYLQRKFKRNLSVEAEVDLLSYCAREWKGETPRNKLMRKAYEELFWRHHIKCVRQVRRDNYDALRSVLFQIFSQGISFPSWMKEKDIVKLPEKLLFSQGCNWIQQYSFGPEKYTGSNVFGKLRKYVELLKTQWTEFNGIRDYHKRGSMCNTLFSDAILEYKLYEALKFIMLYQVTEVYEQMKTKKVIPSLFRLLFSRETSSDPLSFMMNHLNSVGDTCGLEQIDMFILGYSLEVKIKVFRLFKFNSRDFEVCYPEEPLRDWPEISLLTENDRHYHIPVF
Summary of the method: as §1

[7] = biological target: OTUB1 (UniProt Q96FW1)
Summary of the method: as §1

[8] = biological target: T4, OTUD4 (UniProt Q01804)
T4 sequence (whole entry): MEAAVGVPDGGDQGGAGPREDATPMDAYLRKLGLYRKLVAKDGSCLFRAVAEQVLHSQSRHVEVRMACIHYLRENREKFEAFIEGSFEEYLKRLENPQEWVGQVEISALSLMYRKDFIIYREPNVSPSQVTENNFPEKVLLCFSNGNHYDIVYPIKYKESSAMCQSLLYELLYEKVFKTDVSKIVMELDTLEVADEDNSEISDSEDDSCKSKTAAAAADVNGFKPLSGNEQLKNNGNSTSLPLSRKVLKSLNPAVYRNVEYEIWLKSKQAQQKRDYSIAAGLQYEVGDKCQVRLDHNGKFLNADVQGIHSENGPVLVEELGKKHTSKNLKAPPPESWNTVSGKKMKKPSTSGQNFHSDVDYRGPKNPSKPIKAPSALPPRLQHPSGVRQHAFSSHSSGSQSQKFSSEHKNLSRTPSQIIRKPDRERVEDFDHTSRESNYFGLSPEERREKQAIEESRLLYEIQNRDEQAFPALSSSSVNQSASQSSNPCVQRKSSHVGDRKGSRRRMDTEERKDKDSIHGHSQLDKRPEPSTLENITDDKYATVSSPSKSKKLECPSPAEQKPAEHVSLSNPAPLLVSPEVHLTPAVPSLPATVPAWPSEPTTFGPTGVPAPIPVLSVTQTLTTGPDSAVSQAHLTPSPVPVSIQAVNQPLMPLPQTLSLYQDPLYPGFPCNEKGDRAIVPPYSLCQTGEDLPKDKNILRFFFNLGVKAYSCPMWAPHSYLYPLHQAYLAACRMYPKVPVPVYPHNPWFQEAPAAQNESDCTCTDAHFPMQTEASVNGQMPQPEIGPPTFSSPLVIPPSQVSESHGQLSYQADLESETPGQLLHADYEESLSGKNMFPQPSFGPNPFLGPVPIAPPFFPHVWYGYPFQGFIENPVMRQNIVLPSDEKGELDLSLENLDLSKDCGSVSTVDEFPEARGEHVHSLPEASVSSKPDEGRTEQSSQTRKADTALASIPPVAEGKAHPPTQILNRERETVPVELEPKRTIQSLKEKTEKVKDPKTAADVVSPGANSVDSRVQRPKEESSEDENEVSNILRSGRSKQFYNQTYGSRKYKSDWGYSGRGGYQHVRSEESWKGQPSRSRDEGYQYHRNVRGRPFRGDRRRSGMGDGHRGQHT
Summary of the method: as §1

[9] = biological target: T5, OTUD5 (UniProt Q96G74)
T5 sequence (whole entry): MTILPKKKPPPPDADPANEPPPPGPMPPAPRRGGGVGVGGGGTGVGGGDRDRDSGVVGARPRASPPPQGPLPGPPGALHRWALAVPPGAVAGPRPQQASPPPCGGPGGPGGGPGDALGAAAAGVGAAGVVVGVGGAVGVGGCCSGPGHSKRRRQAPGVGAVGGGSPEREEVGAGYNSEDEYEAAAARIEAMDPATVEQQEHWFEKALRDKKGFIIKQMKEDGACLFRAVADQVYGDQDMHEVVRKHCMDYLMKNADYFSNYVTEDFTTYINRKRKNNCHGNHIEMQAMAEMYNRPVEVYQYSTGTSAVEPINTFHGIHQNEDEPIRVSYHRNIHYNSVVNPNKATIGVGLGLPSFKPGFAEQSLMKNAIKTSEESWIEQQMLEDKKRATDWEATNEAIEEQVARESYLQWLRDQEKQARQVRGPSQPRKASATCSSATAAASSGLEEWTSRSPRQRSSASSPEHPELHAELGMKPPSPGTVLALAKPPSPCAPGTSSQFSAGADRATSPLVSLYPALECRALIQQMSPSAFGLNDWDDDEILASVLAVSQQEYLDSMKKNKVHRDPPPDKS
Summary of the method: as §1

Measured: log2 ratio of Biotin-Ahx-Ub-VS probe labelling

EIF3F, sequence (O00303 whole entry): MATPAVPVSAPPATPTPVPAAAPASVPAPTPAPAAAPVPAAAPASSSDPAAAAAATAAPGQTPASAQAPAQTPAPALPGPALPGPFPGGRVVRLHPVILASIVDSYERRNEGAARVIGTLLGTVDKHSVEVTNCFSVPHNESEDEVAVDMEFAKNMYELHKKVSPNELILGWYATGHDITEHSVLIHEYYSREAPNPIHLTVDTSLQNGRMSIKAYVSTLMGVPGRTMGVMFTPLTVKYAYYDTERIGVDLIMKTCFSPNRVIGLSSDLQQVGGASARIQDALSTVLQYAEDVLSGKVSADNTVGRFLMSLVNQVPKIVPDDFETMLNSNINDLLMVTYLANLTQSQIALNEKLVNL
ATXN3, sequence (P54252 whole entry): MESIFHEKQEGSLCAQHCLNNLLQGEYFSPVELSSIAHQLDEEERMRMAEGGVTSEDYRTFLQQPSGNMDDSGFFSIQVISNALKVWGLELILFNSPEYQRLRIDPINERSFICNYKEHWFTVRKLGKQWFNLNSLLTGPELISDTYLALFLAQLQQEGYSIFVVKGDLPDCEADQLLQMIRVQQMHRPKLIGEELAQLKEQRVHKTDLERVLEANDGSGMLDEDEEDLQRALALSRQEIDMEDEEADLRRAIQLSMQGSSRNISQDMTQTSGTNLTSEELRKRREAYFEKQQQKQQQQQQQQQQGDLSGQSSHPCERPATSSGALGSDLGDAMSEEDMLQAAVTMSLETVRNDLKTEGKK
EIF3H, sequence (O15372 whole entry): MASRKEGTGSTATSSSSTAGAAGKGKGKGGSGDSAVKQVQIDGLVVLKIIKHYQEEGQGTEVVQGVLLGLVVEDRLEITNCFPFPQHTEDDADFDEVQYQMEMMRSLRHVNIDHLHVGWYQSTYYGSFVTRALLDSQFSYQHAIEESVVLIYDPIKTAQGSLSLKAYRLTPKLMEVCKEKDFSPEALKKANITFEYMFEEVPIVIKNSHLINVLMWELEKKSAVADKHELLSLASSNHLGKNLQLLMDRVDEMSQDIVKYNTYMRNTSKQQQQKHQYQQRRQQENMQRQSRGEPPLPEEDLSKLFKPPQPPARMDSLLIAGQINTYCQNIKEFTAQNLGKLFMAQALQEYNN
OTUB1, sequence (Q96FW1 whole entry): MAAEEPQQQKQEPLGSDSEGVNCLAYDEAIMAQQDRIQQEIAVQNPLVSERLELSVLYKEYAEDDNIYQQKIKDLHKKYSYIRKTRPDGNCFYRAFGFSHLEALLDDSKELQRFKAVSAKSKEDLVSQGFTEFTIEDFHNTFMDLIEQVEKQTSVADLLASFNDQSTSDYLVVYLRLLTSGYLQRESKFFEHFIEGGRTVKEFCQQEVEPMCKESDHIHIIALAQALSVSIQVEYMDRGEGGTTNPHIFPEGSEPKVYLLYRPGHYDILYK

O=C(CCl)Nc1cc2c(cc1Cl)OCCO2
active: [3] -3.65
inactive: [1] -0.314 | [2] 0.00781 | [4] -0.138 | [5] 0.0273 | [6] 0.123 | [7] 0.157 | [8] -0.327 | [9] -0.173

— the supplement of paper PMC11732987, “Enantioselective OTUD7B fragment discovery through chemoproteomics screening and high-throughput optimisation” (Communications Chemistry, 2025)
